Laboratory results from PubChem BioAssay AID602346 (Broad Institute, 2012).
Screen size: about 340,000 compounds; about 1,200 (0.35%) were called active. Only a selection was taken, and actives are over-represented in it overall. Unmarked numbers belong to inactive results. No stated cut-off is given here; in the data, active means inhibition above about 50% (passing the limit was not always enough); inconclusive means no clear call, values can overlap the other calls; inactive means below about 31%.

Assay: blockers of Vif multimerization in cells – imaging, HEK293T, single point, primary screen (AID 602346)
Conditions: Vif self-association by quenched fluorescence, 24 h, at 7.49 µM, stronger effect = higher value

Structure (SMILES)	inhibition
CCOC1=C2[C@H]([C@H]3C(=O)N(c4ccccc4)C(=O)[C@H]3C1)[C@@H](c1ccccc1)N(S(=O)(=O)c1ccc(C)cc1)[C@H]2c1ccccc1	6.5%
O=C(/C=C\c1cn(-c2ccccc2)nc1-c1cccs1)N1CCOCC1	87.7% (active)
COc1ccc(CC(NC(C)=O)C(=O)NC2CCN(C(=O)C3CC3)CC2)cc1OC (stereo not drawn)	-0.652%
N#C/C(=C1\CCCN1)c1nc(-c2ccccc2)cs1	61.4% (active)
O=C(NCc1cccnc1)Nc1cccc(NC(=O)NCc2cccnc2)c1F	56% (active)
Cc1ccccc1OS(=O)(=O)c1cccc([N+](=O)[O-])c1	-0.237%
CCc1nc2c(OCc3ccc(C(F)(F)F)cc3)cccn2c1N(C)C(=O)CC(C)C	-5.03%
O=C1[C@H]2[C@@H](c3ccc(C(F)(F)F)cc3)N[C@]3(CCCN(Cc4ccc(Br)cc4)C3=O)[C@H]2C(=O)N1Cc1ccccc1	1.02%
Cc1ccc(NC(=O)Cn2nnc(C(=O)NCc3ccco3)c2N)c(C)c1	-2.06%
COc1ccc(O)c(C(=O)c2cnc3c(c2)c(-c2ccc(F)cc2)c(C#N)c(=O)n3C)c1	1.06%
CCC(CO)Oc1cc(NC(=O)c2cccc(F)c2)c2ncn(C(C)C)c2c1 (stereo not drawn)	-4.4%
CC1(C)CC(=O)C=C(NC2CC(C)(C)NC(C)(C)C2)C1	65.2% (active)
CCN(CC)S(=O)(=O)c1ccc2c3c(cccc13)C(=O)S2	-0.161%
Nc1c(N(Cc2ccco2)C(=O)c2cccc(F)c2)c(=O)[nH]c(=O)n1Cc1ccccc1	6.01%
CCCCC(=O)N(C)c1c(CC)nc2c(OCc3ccc(Cl)cc3Cl)cccn12	1.33%
O=C(NCc1cccnc1)c1ccccc1NC(=O)c1c(F)cccc1F	-6.43%
O[C@H]1C[C@H](c2ccc(Cl)cc2)N(Cc2cccs2)C[C@@H]1n1cc(C2CC2)nn1	-12.7%
CCCCN(C=O)c1c(CC)nc2c(OCCC3CCCCC3)cccn12	-3.38%
CN(C)C(=O)c1cccc(-c2cnc3sc(NCc4ccc5c(c4)OCO5)nn23)c1	-12%
FC(F)(F)c1nnc2ccc(N3CCN(c4ccccc4)CC3)nn12	19.6%
CCOC(=O)C(=Cc1ccccc1)C(=O)c1ccccc1	-5.2%

Structure (SMILES)	inhibition
COc1ccc(-c2cc(NC=O)c3ncc(-c4cc(OC)c(OC)c(OC)c4)n3c2)c(OC)c1	21.8%
COc1ccccc1C(C)NC(=O)Cc1ccsc1 (stereo not drawn)	98.8% (active)
COc1ccc(OC)c(NC(=O)C2(C)CCN2C(=O)Cc2ccccc2)c1 (stereo not drawn)	2.75%
Cc1cc(C)c2c(-c3ccc(F)cc3)c(C#N)c(=O)n(C)c2n1	54.6% (active)
CSCCC(c1nnnn1Cc1ccccc1)N1CCN(C/C=C/c2ccccc2)CC1 (stereo not drawn)	-1.75%
CN(C)C(=O)c1cc(Br)ccc1Cl	102% (active)
CCCOc1ccccc1C1CC(=O)Nc2cc3c(cc21)OCO3 (stereo not drawn)	-2.32%
COc1ccc(-c2cc(-c3ccc(N)cc3)nc(N)c2C#N)cc1OC	-0.12%
Cc1cc2cc3n(c2nn1)N=C(Cl)CC3	29.1%
CC1(C(=O)NCc2ccc(F)c(F)c2)Cc2c(-c3ccc4c(c3)OCO4)ccnc2O1 (stereo not drawn)	-5.82%
O=C(CSCc1ccc(Br)cc1)Nc1ccc(S(=O)(=O)N2CCCCCC2)cc1	-7.79%
Cc1ccccc1C1=NC(C(F)(F)F)(C(F)(F)F)c2c(n(-c3ccc(F)cc3)c(=O)[nH]c2=O)N1	-7.19%
Cc1ccc(C(=O)NC(=S)NCCN2CCOCC2)cc1	50.2% (active)
CC1(C(=O)NCC2CCOCC2)Cc2c(-c3cccc(C(N)=O)c3)ccnc2O1 (stereo not drawn)	-1.25%
O=C1OCC2=C1C(c1ccc(Cl)cc1)c1cc3c(cc1O2)OCO3 (stereo not drawn)	-11.3%
CC(=O)Nc1ccc(NC(=O)COc2ccccc2C(=O)Nc2cccc(Cl)c2Cl)cc1	146% (active)
COc1ccc(-c2nc3cnccn3c2NC(C)(C)CC(C)(C)C)cc1O	-5.81%
COc1ccc(CNC(=O)[C@H](Cc2c[nH]c3ccccc23)NC(C)=O)cc1OC	-6.67%
O=C1CCCN2N=C(SCC(=O)Nc3ccc(Br)cc3)SC2=N1	59.2% (active)
C[C@@H]1CCCCO[C@H](CN(C)Cc2ccccc2)[C@@H](C)CN([C@H](C)CO)C(=O)c2cc(NS(=O)(=O)c3ccc(Cl)cc3)ccc2O1	8.14%
COc1ccc(-c2ccc(Nc3ccc(S(=O)(=O)N4CCCC4)cc3)nn2)cc1OC	-7.98%

Structure (SMILES)	inhibition
O=C(NCc1cccnc1)c1cc(C2CCCCN2C(=O)CCc2ccccc2)on1 (stereo not drawn)	-0.0335%
CC(=O)NC(Cc1c[nH]c2ccccc12)C(=O)NCCc1ccccc1 (stereo not drawn)	50.4% (active)
O=C(CCc1ccc(O)cc1)NN=Cc1cc(Br)ccc1O	-6.15%
COc1cc(OC)cc(C(=O)N[C@H](C(=O)Nc2nc3ccccc3[nH]2)C(C)C)c1	116% (active)
CC(C)OCCCNc1ncnc2c1[nH]c1ccc(F)cc12	65.5% (active)
CCOC(=O)C1=CCC(c2ccc(F)cc2)N(S(=O)(=O)c2ccc(C)cc2)C1 (stereo not drawn)	24.4%
O=S(=O)(Nc1cccc(-n2cnnn2)c1)c1cnc(Cl)c(Cl)c1	-0.268%
CCC(CO)Oc1cc(NC(=O)c2cccc3ccccc23)c2ncn(C(C)C)c2c1 (stereo not drawn)	1.25%
COc1ccc(OC)c(C(=O)NC2CCCc3c2cnn3-c2cc(C)cc(C)c2)c1 (stereo not drawn)	-9.82%
COc1ccc(NC2CCCN(C(=O)c3ccccc3-c3ncc[nH]3)C2)cc1 (stereo not drawn)	10.8%
N#Cc1cc([N+](=O)[O-])ccc1Oc1cccc(/C=N/NC(=O)c2ccc(Cl)cc2)c1	-18.6%
COc1cncc(-c2cnc3sc(NCCc4ccccn4)nn23)c1	-4.71%
O=c1[nH]c(=O)n(Cc2ccco2)c2c1C(C(F)(F)F)(C(F)(F)F)N=C(c1ccco1)N2	51.3% (active)
Nc1ncnc2c1ncn2[C@@H]1O[C@H](C(=O)NCC(F)(F)F)[C@@H](O)[C@H]1O	96.8% (active)
Cc1ccc2[nH]c(=O)c(-c3nc4c(C)cccn4c3NCc3ccco3)cc2c1	-12.9%
CCOC(=O)c1ccc(N/C(=N/S(=O)(=O)c2ccccc2)c2ccccc2)cc1	-4.64%
O=C(NCc1cccnc1)Nc1ccccc1F	20.3%
COc1ccc(C(NC(=O)C2CCN(CCCc3ccccc3)CC2)c2cccs2)cc1 (stereo not drawn)	14.2%
Cc1ccc(O)c(CNc2nc3ccccc3[nH]2)c1	-2.01%
COc1ccc(Br)c(Cn2c(C)c(C(=O)NCc3cccs3)sc2=O)c1	1.02%
Cn1c(N)cc(-c2ccc(F)cc2)c(C#N)c1=O	-9.36%

Structure (SMILES)	inhibition
COc1ccc(C(C#N)=C2C=CC(=NO)c3ccccc32)cc1	24.3%
CC12CCC(=O)C=C1CCC1C2C(O)CC2(C)C1CCC2(O)C(O)CO (stereo not drawn)	24%
C[C@@H]1CN([C@@H](C)CO)S(=O)(=O)c2ccc(C#Cc3cccc(F)c3)cc2O[C@H]1CN(C)S(=O)(=O)c1cn(C)cn1	-26.5%
CC1(C(=O)Nc2cccc3cccnc23)CCN1C(=O)CCC1CCCC1 (stereo not drawn)	-1.65%
O=C(CCCN1C(=O)C(c2ccccc2)Oc2cccnc21)Nc1ccccc1Br (stereo not drawn)	6.43%
COc1cccc(CNC(=O)c2nnn(CC(=O)Nc3cc(C)ccc3C)c2N)c1	9.65%
Cc1ccc(Cn2c(C)c(C(=O)NCc3ccccc3C(F)(F)F)sc2=O)cc1	4.56%
CCN(CC)CCN(C(=O)c1ccc2c(c1)CCCC2)c1nc2c(OC)cccc2s1	-7.26%
COc1ccc(CNC(=O)c2ccc(-c3cccnc3)c3ccoc23)cc1OC	-16.6%
O=CNc1cc(-c2ccc(C(=O)N3CCOCC3)cc2)cn2c(-c3ccc(F)cc3)cnc12	6.34%
COc1ccc(-c2cc(C(F)(F)F)nc(S(C)(=O)=O)n2)cc1OC	90.1% (active)
CCOP(=O)(OCC)C(Cc1ccccc1)N=C(c1ccccc1)c1ccccc1 (stereo not drawn)	-3.63%
COc1ccc(NC(=O)c2cn(-c3ccccc3)nc2SC)cc1	-9.63%
CC(C)N=C1CCCC1C(=S)SSC(=S)C1CCCC1=NC(C)C (stereo not drawn)	0.152%
COCOCCn1cc(CN2CCS(=O)(=O)N(Cc3ccc(-c4ccc(OC)cc4)cc3)C(CC(C)C)C2=O)nn1 (stereo not drawn)	1.43%
CN(C)C(=S)Nc1ccc(Br)cc1Cl	1.91%
Cc1ccc(S(=O)(=O)N2C[C@H]3n4c(=O)ccc(=O)n4C[C@H](OC(=O)NC4CCCC4)[C@@]3(O)C2)cc1	-13.2%
FC(F)(F)c1nnc2c3ccccc3c(Cl)nn12	78.3% (active)
Cc1ccccc1OCCOc1ccc([N+](=O)[O-])cc1/C=N/n1cnnc1	69.4% (active)
Oc1cccc2cc(-c3ccncc3)cnc12	11.1%
